Bioassay records from PubChem.
Shown are actives, neighbours in structure and some others; about 4.8% of the full set was active somewhere.
DAX1 inh-1: inhibitors of DAX1 repression of SF-1 activated StAR promoter; HEK293T StAR-luciferase reporter, SF-1/DAX-1 repression relief; inhibition, % at 6.8 µM; 370,000 compounds, 1.1% hits;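 active = inhibition above the mean over all tested compounds plus 3 SD, cut at about 3.6% in these data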;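 also: 0% = DAX-1 cells with DMSO and 100% = cells lacking DAX-1 with DMSO; higher inhibition means more luminescence from relief of DAX-1 repression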
SMARCA2 act: activators of SMARCA2 function; MG213 cells, MMTV-luciferase reporter, dexamethasone, overnight; activation, % at 9.1 µM; 370,000 compounds, 1% hits; AID 652017; in the data active = activation above about 7.8%;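 also: 0% = vehicle wells and 100% = reference activator wells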
DAX1 inh-2: inhibits human nuclear receptor DAX1. P51843. HEK293 Gal4-DAX1 luciferase reporter, luminescence. inhibition, % at 6.75 µM. 340,000 compounds, 0.99% hits. AID 504766;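 active = inhibition above the mean over all tested compounds plus 3 SD, cut at about 4.2% in these data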;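 also: 0% = DAX1-transfected cells with DMSO and 100% = empty-vector control cells with DMSO; inhibition shows as a rise in luminescence from relieved DAX1 repression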
Target sequence (P51843 207-470 limits assumed): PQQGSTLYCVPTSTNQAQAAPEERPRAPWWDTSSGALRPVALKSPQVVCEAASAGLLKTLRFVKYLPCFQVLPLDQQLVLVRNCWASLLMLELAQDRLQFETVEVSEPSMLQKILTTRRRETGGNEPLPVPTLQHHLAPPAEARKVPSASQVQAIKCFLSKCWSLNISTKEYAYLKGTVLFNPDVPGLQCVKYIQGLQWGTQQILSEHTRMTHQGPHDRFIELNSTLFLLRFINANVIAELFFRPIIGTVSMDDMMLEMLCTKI
hcDAF-12 act: activates DAF-12 receptor from parasite H. contortus. HEK293 hcDAF-12 lit1-tk-luc reporter, luminescence; 0% DMSO, 100% Δ7-dafachronic acid. activation, % at 6.8 µM. 370,000 compounds, 1.4% hits. AID 652067;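 active = activation above the mean of all tested compounds plus 3 SD, cut at about 5.5% in these data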;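 also: 100% = response to 3 µM Δ7-dafachronic acid high control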
hgDAF-12 ag: agonists of H. glycines DAF-12 nuclear receptor; AID 687014; activation, % at 6.8 µM; HEK293 GAL4-hgDAF12 UAS-luciferase reporter, agonist luminescence; normalized to butyrate control; 370,000 compounds, 1.8% hits;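 active = activation above a cutoff set at the mean of all screened compounds plus 3 SD, cut at about 10% in these data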;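 also: 0% = DMSO wells and 100% = sodium butyrate wells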
ssDAF12 agonist: S. stercoralis DAF-12 activation, primary screen | activation, % at 6.8 µM | 370,000 compounds, 1% hits | AID 652126 | HEK293 ssDAF-12/GRIP1 lit1-tk-luc reporter, luminescence; % of 3 µM dafachronic acid response;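 active = activation above the mean over all tested compounds plus 3 SD, cut at about 0.9% in these data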;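 also: 0% = DMSO-only wells and 100% = 3 µM delta7-dafachronic acid wells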
LXRb hcDAF ctr: activates human LXR-beta, counter-screen for hcDAF-12 agonists. shares compounds with hcDAF-12 act. HEK293 Gal4-LXR tk-luc reporter, luminescence, 24 h; normalized: DMSO 0%, positive control 100%. activation, % at 6.8 µM. 3,400 tested, under 10 active. AID 743027;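 active = mean percent activation of the reporter above a cutoff set as the average over tested compounds plus their standard deviation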
hcDAF12 conf: hcDAF-12 agonism, confirmation assay; shares compounds with hcDAF-12 act; HEK293 hcDAF-12 lit1-tk-luc reporter, luminescence; % of Δ7-dafachronic acid response; activation, % at 6.8 µM; 3,400 compounds, 61% hits; AID 743032;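 active = mean activation across triplicate tests above the threshold derived from the earlier primary screen, cut at about 5.5% in these data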;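 also: 0% = DMSO only wells and 100% = 3 µM Δ7-dafachronic acid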
The depositor's hits bear a star; . = not tested or not shown.

SMILES	DAX1 inh-1	SMARCA2 act	DAX1 inh-2	hcDAF-12 act	hgDAF-12 ag	ssDAF12 agonist	LXRb hcDAF ctr	hcDAF12 conf
Cc1ccc(-c2noc(-c3ccccc3F)n2)cc1	3.7*	3	2	17*	12*	2.1*	2	13*
CCN(CC)c1ccc(C=NNC(=O)c2cc(-c3ccc(C)c(C)c3)n[nH]2)c(O)c1	-2	-4	.	-5	2	-2	.	.
CC(C)CNC(=O)OCc1cn(Cc2ccccc2F)nn1	2	-1	.	2	1	0	.	.
Cn1c(SCc2nc3ccccc3s2)nnc1-c1cccs1	0	5	1	7.1*	6	1.5*	0	4
COc1cccc(C2c3[nH]c4ccccc4c3C[C@H]3C(=O)N(c4ccccc4C(=O)N4CCCC4C(=O)O)C(=O)N23)c1 (some centres not stated)	0	1	1	12*	4	0	0	4
O=C(CNc1nnnn1-c1ccccc1)N1CCCC1	0	-4	.	3	-2	-1	.	.
CCn1c(=O)n(CC(=O)N2CCCC2)c(=O)c2ccccc21	-1	-3	.	1	4	-1	.	.
N#Cc1cccc(NC(=O)O[C@@H]2CC[C@@]34CCCN3C(=O)CCC[C@H]4C2)c1	.	.	.	0	-1	-2	.	.
CCn1cnc2scc(-c3ccc(OC)cc3)c2c1=O	-1	-1	0	-2	1	-1	.	.
CCCCc1ccc(NC(=O)CC(C)(C)C)cc1	2	3	-1	7.0*	13*	0	0	4
Oc1c(/C=N/Nc2cccc3cccnc23)ccc2ccccc12	1	1	1	1	0	0	.	.
N#C/C(=C\c1ccc(N2CCOCC2)o1)c1nc2ccccc2[nH]1	3	7	3	11*	-1	0	2	5.9*
Cc1cc(=O)[nH]c(N/N=C/c2c[nH]c3ccccc23)n1	1	0	1	7.2*	4	0	0	2
Cc1nc2nc(-c3ccco3)nn2c(C)c1Cl	0	-1	1	6.8*	3	0	0	5
CSCCC(N=C(NS(=O)(=O)c1ccc(Br)cc1)c1ccccc1)C(=O)O (configuration not stated)	1	0	-1	-1	4	-1	.	.
C/C(=N\NC(=O)c1ccccc1O)c1cccc(NC(=O)c2ccccc2)c1	0	4	3	7.0*	9	1.3*	0	5
COc1cc(-c2nnc(SCC(=O)N3C(C)CCCC3C)o2)cc(OC)c1OC (configuration not stated)	0	3	.	-3	-5	-1	.	.
Cc1ccc(C(=O)/C=C/Nc2ccccc2C(N)=O)o1	3	3	1	9.3*	12*	0	1	5
CC(=O)NC1CCCCN(C)C1=O (configuration not stated)	0	0	.	0	3	-1	.	.
CCN(C[C@H]1N[C@@](Cc2ccccc2)(C(=O)OC)[C@H]2C(=O)N(Cc3ccccc3)C(=O)[C@@H]12)S(=O)(=O)c1ccccc1	0	-2	-1	2	1	-1	.	.
Cc1cccc2c3nc4ccccc4nc3n(C)c12	1	3	2	6.7*	9	1	1	11*
CCN(CC(=O)Nc1c(F)cccc1F)C(=O)c1ccccc1F	0	-1	2	0	-1	-2	.	.
O=S(=O)(O)c1ccc(N2N=C(c3ccccc3)CC2c2ccccc2)cc1 (configuration not stated)	0	-1	1	7.4*	4	0	0	1
COC(=O)c1[nH]c2ccccc2c1NC(=O)Oc1ccccc1	1	2	3	8.4*	6	0	0	7.4*
CC(C)(C)c1ccc(/C=C/C(=O)NC2=NCCS2)cc1	4	3	-1	6.6*	7	0	1	5.7*
